Results filed as inconclusive are left out. Active and inactive are the calls of the source. Unless noted, calls follow the shape of the dose curve; as a rule, active = well fitted curve in the direction sought with a large enough effect in the repeat runs; inconclusive = weak or mixed curves; inactive = no such curve, though single readings can be large; an effect the other way counts as inactive or inconclusive.
How the values were obtained:
[1] = qHTS assay to identify small molecule agonists of the NFkB signaling pathway - cell viability counter screen (AID 1159515; calls by dose curve; also: series mostly up to about 61 µM; % is scaled to controls: 0 for no effect and ±100 for the full control effect; nearly all actives have a fitted effect of over 55% in size)
In short: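 NFkB-bla ME-180 cells, 2,000/well, plated overnight at 37 C; compound added for 5 hr at 37 C. Viability read in the same wells as the bla reporter, by CellTiter-Glo luminescence after 30 min at room temperature.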

[2] = qHTS assay to identify small molecule agonists of the endoplasmic reticulum stress response signaling pathway - cell viability counter screen (AID 1159517; calls by dose curve;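 also: HeLa cells carrying an ER stress response element beta-lactamase reporter; series mostly up to about 61 µM; % is scaled to controls: 0 for no effect and ±100 for the full control effect; nearly all actives have a fitted effect of over 50% in size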)
In short: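 CellTiter-Glo was added to wells already read for beta-lactamase FRET, and luminescence was recorded 30 min later. Cells: ESRE-bla HeLa, 1,500 per well, compound exposure 5 hr at 37 C.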

[3] = qHTS assay to identify small molecule antagonists of the retinoid-related orphan receptor gamma (ROR-gamma) signaling pathway - cell viability counter screen (AID 1159520); also: % is scaled to controls: 0 for no effect and ±100 for the full control effect; nearly all actives have a fitted effect of over 50% in size
In short: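 Tet-on ROR gamma CHO cells (1,000/well) were plated 4 hr, given compounds in DMSO for 2 hr at 37 C, then induced with 1 uM final doxycycline for 16 hr. Viability was read as ATP by CellTiter-Glo luminescence after 30 min.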

[4] = molecular target: Nuclear receptor ROR-gamma (Homo sapiens) (UniProt P51449); assay: qHTS assay to identify small molecule antagonists of the retinoid-related orphan receptor gamma (ROR-gamma) signaling pathway (AID 1159521; also: top concentration of the series differs between compounds; % is scaled to controls: 0 for no effect and ±100 for the full control effect; nearly all actives have a fitted effect of over 50% in size)
In short: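 Antagonist read-out: drop in luminescence (ONE-Glo) from an RORE-LUC reporter in CHO cells with doxycycline-inducible ROR-gamma; 2 hr compound pretreatment, 1 uM doxycycline, 16 hr incubation at 37 C.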

[5] = qHTS assay to identify small molecule agonists of the AP-1 signaling pathway - cell viability counter screen (AID 1159525; calls by dose curve; also: nearly all actives have a fitted effect of over 55% in size)
In short: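 ME-180 AP-1-bla, 2500 cells/well, Opti-MEM + 0.5% dialyzed FBS; overnight 37 °C; cpd 15-pt titration, 5 h 37 °C; CellTiter-Glo 30 min RT; luminescence read; normalised to TOAB and DMSO controls.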

[6] = qHTS assay to identify small molecule agonists of the AP-1 signaling pathway (AID 1159526; calls by dose curve; also: % is scaled to controls: 0 for no effect and ±100 for the full control effect)
[7] = molecular target: Retinoic acid receptor RXR-alpha (Homo sapiens) (UniProt P19793); assay: qHTS assay to identify small molecule agonists of the RXR signaling pathway (AID 1159527; calls by dose curve; also: % is scaled to controls: 0 for no effect and ±100 for the full control effect; nearly all actives have a fitted effect of over 35% in size)
In short: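 Agonist-mode beta-lactamase reporter assay: HEK 293T RXR-alpha-UAS-bla cells treated 16 hr at 37 C with compounds, 9-cis retinoic acid as positive control. LiveBLAzer FRET substrate, 405 nm excitation, 460/530 nm emission.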

[8] = qHTS assay to identify small molecule agonists of the RXR signaling pathway - cell viability counter screen (AID 1159529); also: series mostly up to about 77 µM; % is scaled to controls: 0 for no effect and ±100 for the full control effect; nearly all actives have a fitted effect of over 50% in size
In short: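 CellTiter-Glo luminescence gave viability in the wells also read for beta-lactamase. Cells (RXR-alpha-UAS-bla HEK 293T, 2% charcoal-stripped FBS medium) had 5 hr plating, then 16 hr compound exposure at 37 C; tetraoctyl ammonium bromide served as positive control.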

[9] = qHTS assay to identify small molecule antagonists of the retinoid acid receptor (RAR) signaling pathway - cell viability counter screen (AID 1159551); also: % is scaled to controls: 0 for no effect and ±100 for the full control effect; nearly all actives have a fitted effect of over 35% in size
In short: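 C3RL4 RARE-luciferase cells, 1,000/well, incubated overnight, then dosed with compound plus 1 uM retinol (final). After 6 hr at 37 C, viability read by CellTiter-Glo ATP luminescence following 30 min at room temperature.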

[10] = qHTS assay to identify small molecule antagonists of the estrogen related receptor (ERR) signaling pathway from Tox21 library - cell viability counter screen (AID 1224834); also: % is scaled to controls: 0 for no effect and ±100 for the full control effect; nearly all actives have a fitted effect of over 30% in size
In short: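 ERR reporter cells, 2,000 per well, rested 6 h, then exposed to compound in DMSO for 17.5 hours at 37 C. Viability read as fluorescence after 30 min with CellTiter-Fluor.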

[11] = qHTS assay to identify small molecule antagonists of the vitamin D receptor (VDR) signaling pathway - cell viability counter screen (AID 743225)
In short: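 Cytotoxicity counter screen read by CellTiter-Glo luminescence (30 min, room temperature) in the same wells as the VDR-bla antagonist readout. HEK 293T VDR-UAS-bla cells had 16 h at 37C with compound and 3 nM (final) 1-alpha,25-dihydroxyvitamin D3, then 2 h with FRET substrate.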

[12] = qHTS assay to identify small molecule agonists of the retinoic acid receptor (RAR) signaling pathway (AID 1159553); also: % is scaled to controls: 0 for no effect and ±100 for the full control effect
In short: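 C3RL4 RARE-luciferase cells were seeded at 1,000/well and grown overnight at 37 C, then exposed to compounds for 6 hr at 37 C, 5% CO2. Luciferase reagent was added and luminescence was read after 30 min at room temperature.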

[13] = qHTS assay to identify small molecule antagonists of the estrogen related receptor (ERR) signaling pathway - cell viability counter screen (AID 1224818); also: series mostly up to about 46 µM; % is scaled to controls: 0 for no effect and ±100 for the full control effect
In short: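 ERR cells, 2,000 per well, compound added after 6 h and incubated 17.5 h at 37 C. Viability read by CellTiter-Fluor fluorescence after a further 30 min at 37 C.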

[14] = qHTS assay to identify small molecule antagonists of the estrogen related receptor signaling pathway with the pleiotropic PPARgamma coactivator (PGC) cell viability counter screen (AID 1224822; also: series mostly up to about 46 µM; % is scaled to controls: 0 for no effect and ±100 for the full control effect)
In short: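 PGC/ERR cells rested 6 h, then compound-treated 17.5 h at 37 C. CellTiter-Fluor added for 30 min at 37 C, viability measured by fluorescence intensity.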

[15] = qHTS assay to identify small molecule antagonists of the retinoic acid receptor (RAR) signaling pathway (AID 1159552)
In short: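 Luminescent RARE reporter read-out in C3RL4 cells: 6 hr co-treatment at 37 C of test compounds with retinol at 1 uM final. Cells plated overnight beforehand; luciferase reagent incubated 30 min at room temperature before reading.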

Chain of Retinoic acid receptor RXR-alpha (Homo sapiens) (P19793 whole entry, looked up): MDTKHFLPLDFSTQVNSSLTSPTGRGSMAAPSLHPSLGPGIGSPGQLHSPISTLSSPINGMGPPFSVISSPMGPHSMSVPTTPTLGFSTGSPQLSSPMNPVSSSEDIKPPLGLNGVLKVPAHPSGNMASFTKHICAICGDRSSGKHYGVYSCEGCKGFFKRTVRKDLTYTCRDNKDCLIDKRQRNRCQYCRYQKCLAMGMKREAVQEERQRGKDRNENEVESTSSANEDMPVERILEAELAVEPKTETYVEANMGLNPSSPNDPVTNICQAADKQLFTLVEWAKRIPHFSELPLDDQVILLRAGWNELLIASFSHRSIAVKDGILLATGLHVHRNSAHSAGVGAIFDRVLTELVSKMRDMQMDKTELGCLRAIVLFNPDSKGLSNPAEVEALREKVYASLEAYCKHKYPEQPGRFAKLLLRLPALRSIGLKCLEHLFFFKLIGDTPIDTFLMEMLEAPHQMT

CC1=CCC(O)(C(C)C)CC1 (configuration not stated)
inactive: outcome [1] | outcome [2] | outcome [3] | Potency [4] | outcome [5] | outcome [6] | Potency [7] | Potency [8] | outcome [9] | Potency [10]

CO/N=C(\C(=O)N[C@@H]1C(=O)N2C(C(=O)O)=C(CSc3nc(=O)c(O)nn3C)CS[C@H]12)c1csc(N)n1
inactive: outcome [11] | outcome [1] | outcome [2] | outcome [3] | Potency [4] | outcome [5] | outcome [6] | Potency [7] | outcome [9] | Potency [12]

CC(C)NNC(=O)c1ccncc1
inactive: outcome [11] | outcome [1] | outcome [2] | outcome [3] | Potency [4] | outcome [5] | outcome [6] | Potency [8] | outcome [9] | outcome [13] | outcome [14] | Potency [10]

CC(C)(C)C(=O)Oc1ccc(S(=O)(=O)Nc2ccccc2C(=O)NCC(=O)O)cc1
inactive: outcome [11] | outcome [1] | outcome [2] | outcome [3] | Potency [4] | outcome [5] | outcome [6] | Potency [8] | outcome [9] | Potency [12] | outcome [13] | outcome [14] | Potency [10]

O=S(=O)(O)c1cccc(S(=O)(=O)O)c1
inactive: outcome [11] | outcome [1] | outcome [2] | outcome [3] | Potency [4] | outcome [5] | outcome [6] | Potency [7] | Potency [8] | outcome [9] | Potency [15] | Potency [10]

NC(N)=NCCN1CCCCCCC1
inactive: viability change, negative = cytotoxic [11] -3.67% [at 0.628 µM] | activity, negative = cytotoxic [1] -1.12% [at 0.628 µM] | activity change, negative = cytotoxicity [2] -3.02% [at 0.628 µM] | activity change, negative = inhibition [4] 36.3% [at 0.35 µM] | viability change, negative = cytotoxic [5] 8.04% [at 0.29 µM] | activation [6] -7.76% [at 0.29 µM] | activity change, negative = cytotoxicity [8] -2.51% [at 0.29 µM] | activity change, negative = cytotoxicity [9] -0.855% [at 0.349 µM] | activity, negative = inhibition [15] 16.3% [at 0.349 µM] | activation [12] 0.885% [at 0.756 µM] | viability change, negative = cytotoxic [10] 1.48% [at 0.349 µM]

CCOc1ccccc1OCC
inactive: outcome [1] | outcome [2] | Potency [4] | outcome [5] | outcome [6] | Potency [8] | Potency [10]

NC(=O)NC1N=C([O][Al])NC1=O (configuration not stated)
inactive: outcome [11] | outcome [1] | outcome [2] | outcome [3] | Potency [4] | outcome [5] | outcome [6] | Potency [7] | Potency [8] | Potency [10]

CC(=O)Oc1cccc(C)c1
inactive: outcome [11] | outcome [1] | outcome [2] | outcome [3] | Potency [4] | outcome [5] | outcome [6] | outcome [9]

CC(C)[C@H]1CC[C@@H](C)CC1=O
inactive: outcome [11] | outcome [1] | outcome [2] | outcome [3] | Potency [4] | outcome [5] | outcome [6] | Potency [7] | Potency [8] | outcome [9]

C[C@@H]1CCC[C@H](C)N1
inactive: outcome [1] | outcome [2] | outcome [3] | Potency [4] | outcome [5] | outcome [6] | Potency [7] | Potency [8] | Potency [10]

CO[Si](C)(OC)c1ccccc1
inactive: outcome [1] | outcome [2] | outcome [3] | Potency [4] | outcome [5] | outcome [6] | Potency [7] | Potency [8] | outcome [9] | Potency [10]

CCOCC(C)O (configuration not stated)
inactive: outcome [1] | outcome [2] | outcome [3] | Potency [4] | outcome [5] | outcome [6] | Potency [7] | Potency [8] | outcome [9] | Potency [10]

Cc1ccc(-c2ccccc2C#N)cc1
inactive: outcome [11] | outcome [1] | outcome [2] | outcome [3] | Potency [4] | outcome [5] | outcome [6] | Potency [7] | Potency [8] | outcome [9] | Potency [15] | Potency [10]

CCOC(=O)c1ccccc1
inactive: outcome [11] | outcome [1] | outcome [2] | outcome [3] | Potency [4] | outcome [5] | outcome [6] | Potency [7] | outcome [9] | Potency [10]

CC(CO)(CO)[N+](=O)[O-]
inactive: outcome [1] | outcome [2] | outcome [3] | Potency [4] | outcome [5] | outcome [6] | Potency [7] | Potency [8] | outcome [9] | Potency [10]

CCCn1cc[n+](C)c1C
inactive: outcome [11] | outcome [1] | outcome [2] | Potency [4] | outcome [5] | outcome [6] | Potency [8] | Potency [12]

O=C(O)CC(C(=O)O)S(=O)(=O)O (configuration not stated)
inactive: outcome [1] | outcome [2] | outcome [3] | Potency [4] | outcome [5] | outcome [6] | Potency [7] | outcome [9] | Potency [15] | Potency [10]

CC(CC=O)CC(C)(C)C (configuration not stated)
inactive: outcome [11] | outcome [1] | outcome [2] | Potency [4] | outcome [5] | outcome [6] | Potency [8] | outcome [9] | Potency [15] | Potency [10]

Cc1ccc(-c2ncc(Cl)cc2-c2ccc(S(C)(=O)=O)cc2)cn1
inactive: outcome [11] | outcome [1] | outcome [2] | outcome [3] | Potency [4] | outcome [5] | outcome [6] | Potency [7] | Potency [8] | outcome [9] | Potency [10]

CCCC[N+](C)(CCCC)CCCC
inactive: outcome [11] | outcome [1] | outcome [2] | outcome [3] | Potency [4] | outcome [5] | outcome [6] | Potency [7] | Potency [8] | outcome [9] | Potency [10]

Clc1cc(Cl)cc(Cl)c1
inactive: outcome [11] | outcome [1] | outcome [2] | outcome [3] | Potency [4] | outcome [5] | outcome [6] | Potency [7] | Potency [8] | outcome [9] | Potency [10]

COc1cc(C(=O)NCc2ccc(OCCN(C)C)cc2)cc(OC)c1OC
inactive: outcome [11] | outcome [1] | outcome [2] | outcome [3] | Potency [4] | outcome [5] | outcome [6] | Potency [7] | Potency [8] | outcome [9] | Potency [12] | Potency [10]

Source: PubChem BioAssay (Tox21)
